# High-throughput results (PubChem)
# PLK1 PBD inh = blocks phosphopeptide binding to human PLK1 polo-box domain | Potency, µM, inactives show max response, negative = inhibition, actives largely listed as inhibitors | AID 720504 | Plk1 PBD binding of FITC phosphopeptide, fluorescence polarization | P53350 | 360,000 compounds, 2.8% hits; note: series mostly up to about 57 µM; % is set by controls: 0 for no effect and ±100 for the full control effect; nearly all actives have a fitted effect of over 65% in size
# G9a block = blocks human histone lysine methyltransferase G9a; Q96KQ7; G9a H3K9 monomethylation, AlphaScreen, 2 h; Potency, µM (doses to about 102 µM), for inactives: at the highest dose activity, negative = inhibition, usual class: inhibitors; 350,000 compounds, 8.8% hits; note: % is set by controls: 0 for no effect and ±100 for the full control effect; nearly all actives have a fitted effect of over 75% in size
#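 Using a bead-based AlphaScreen, monomethylated H3K9 product from 2 h room-temperature reactions (G9a 20 nM, peptide 500 nM, SAM 20 uM) was detected with 0.5 ug/mL rabbit anti-H3K9me1 antibody.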
# ALOX12 inh = blocks human arachidonate 12S-lipoxygenase. P18054. purified 12hLO, xylenol orange hydroperoxide absorbance. 580,000 compounds, 1.1% hits. Potency, µM (doses to about 108 µM), for the others: at the highest dose activity change, negative = inhibition, hits mostly inhibitors; note: % is set by controls: 0 for no effect and ±100 for the full control effect
#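 Purified human 12hLO (150 nM final) in 25 mM Hepes, 0.01% Triton X-100, pH 7.0 was preincubated 15 min at room temperature with compound. Then 40 uM arachidonic acid was added, 30 min. Hydroperoxide was read by Fe-XO absorbance ratio 573/405 nm.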
# HP1b chromo inh = blocks HP1-beta chromodomain binding to methylated histone tails. P83916. AlphaScreen HP1-beta / biotin-H3K9me3 peptide binding. Potency, µM (titrated, usually from 114 µM), for the others: at the highest dose activity change, negative = inhibition, hits mostly inhibitors. 390,000 compounds, 0.56% hits; note: nearly all actives have a fitted effect of over 70% in size
#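 Compound inhibition of the preformed complex between 50 nM HP1-beta and 50 nM biotinylated H3K9me3 peptide was read by AlphaScreen. Buffer was PBS pH 7.4 with 0.01% Tween-20. Incubations ran 30 min at room temperature, with 10 ug/mL donor/acceptor beads.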
# JMJD2A Tudor = inhibitors of human JMJD2A Tudor domain; O75164; AlphaScreen JMJD2A-Tudor / H3K4me3 peptide binding; Potency, µM (top dose mostly 114 µM), for the others: at the highest dose activity change, negative = inhibition, usual class: inhibitors; 390,000 compounds, 4.4% hits; AID 504339; note: % is set by controls: 0 for no effect and ±100 for the full control effect; nearly all actives have a fitted effect of over 50% in size
# BAZ2B inh = blocks human BAZ2B. Potency, µM (titrated, usually from 114 µM), inactives show at the highest dose activity change, negative = inhibition, usual class: inhibitors. 360,000 compounds, 4.4% hits. AlphaScreen BAZ2B-H3K14Ac peptide displacement. Q9UIF8. AID 504333; note: % is set by controls: 0 for no effect and ±100 for the full control effect; nearly all actives have a fitted effect of over 60% in size
#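 Multi-concentration screen (max 110 uM) measuring displacement of acetylated histone H3 peptide from BAZ2B by AlphaScreen, using 50 nM protein, 50 nM peptide and 10 ug/mL streptavidin donor plus Ni-chelate acceptor beads.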
# The depositor's hits bear a star; i = inactive; ? = inconclusive; nt = no result given; [ ] = dose if it differs, or a comment. This is a sample that favours compounds with a hit; in the whole collection about 9% have one here. Calls come from the whole dose curve; as a rule, active = well fitted curve in the direction sought with a large enough effect; inconclusive = small, poorly fitted or top-dose-only effect, or another doubt; inactive = no such curve, though single readings can be large; an effect the other way counts as inactive or inconclusive. Potency is the fitted concentration of half-maximal effect.
SMILES,PLK1 PBD inh,G9a block,ALOX12 inh,HP1b chromo inh,JMJD2A Tudor,BAZ2B inh
CN(C)/C=C/C(=O)c1ccc(Br)s1,-16%,22%[12.7 µM],40µM*,18%,-16%,-23%
Cc1cc(F)ccc1NC(=O)CCSc1nc(-c2ccco2)cc(C(F)(F)F)n1,nt,-4%[59 µM],-20%,43%,1%,-1%
O=S1(=O)N=C(Oc2ccc(Cl)cc2)c2ccccc21,nt,nt,nt,nt,100µM*,nt
O=C(CO/N=C/c1ccccc1OC(F)F)NCc1cccs1,-7%,8%[59 µM],7%,49%,4%,9%
COC(=O)[C@]12CCCCC=C1N(Cc1ccc(Cl)cc1Cl)C(=O)[C@H](CC(=O)NCC1CCCCC1)C2,-3%,nt,i,nt,nt,nt
COCCCNC(=O)c1c(N)n(/N=C/c2ccccn2)c2nc3ccccc3nc12,5%,-9%[12.7 µM],2%,42%,-8%,-2%
COc1ccc(C2/C=C\CN(CC(C)C)C(C)C(=O)N2Cc2ccc(F)cc2)cc1 (stereo not drawn),nt,nt,nt,44%,-8%,nt
CN(C)C(=O)c1ccc(-c2cc(NCc3cccs3)ncn2)cc1,nt,19%[0.501 µM],?,nt,nt,nt
CCCS(=O)(=O)N1CCN(Cc2c[nH]c3ccccc23)CC1,0%,25µM*,?,?,22µM*,50µM*
CN(C)C(=O)COC(=O)c1ccc(S(=O)(=O)NCc2ccco2)cc1,27µM*,?,-14%,?,-6%[11.4 µM],?
Cc1c(C)c2c(c(C)c1OC(=O)CCC(=O)O)CC[C@@](C)(CCC[C@H](C)CCC[C@H](C)CCCC(C)C)O2,nt,-43%[12.7 µM],nt,nt,nt,nt
CS(=O)(=O)c1ccc(Cl)c(NC(=O)COC(=O)CCc2c[nH]c3ccccc23)c1,-5%,?,-16%,5%,-32%,-26%
CCNc1nc(NCC)nc(NC(N)=S)n1,-12%,25µM*,-24%,16%,-8%,-5%
CC(C(=O)Nc1ccc(C(=O)O)c(O)c1)N1C(=O)/C(=C\c2ccco2)SC1=S (stereo not drawn),9.5µM*,14µM*,nt,21%,7%,28µM*
COc1ccc(C(=O)Nc2ccc3nc(N4CCOCC4)sc3c2)cc1OC,-1%,-7%[12.7 µM],22%,31%,0%,4%
COc1ccc(-c2cn(/N=C/c3ccc(Cl)cc3Cl)c(N)n2)cc1,-13%,35µM*,-22%,3%,-19%,-12%
Cc1sc2ncnc(N3CCC(C(=O)Nc4ccc(Cl)c(Cl)c4)CC3)c2c1C,2%,-1%[12.7 µM],38%,40%,-5%,1%
COc1cc(NC(=O)C2CCC(CNc3c(N4CCCCC4)c(=O)c3=O)CC2)cc(OC)c1 (stereo not drawn),4%,-13%[59 µM],7%,35%,-15%,6%
CCOCCCNCc1cc(Br)ccc1OCc1ccccc1,-1%,?,-9%,13%,-19%,2%
O=C(c1ccc2c(c1)OCO2)N1CCN([S+](=O)([O-])c2ccc(Cl)nc2)C(=O)C1,nt,nt,11%[6.33 µM],nt,nt,nt
Cn1c(=O)[nH]c(=O)c2c1nc(N1CCOCC1)n2Cc1ccccc1,nt,1%[59 µM],-22%,31%,-6%,4%
CCc1noc([C@@H]2CC(F)(F)CN2C(=O)COc2ccccc2)n1,nt,nt,50%,nt,nt,nt
COc1ccc2[nH]c(C(=O)O)c(CCN3C(=O)c4cccc([N+](=O)[O-])c4C3=O)c2c1,-11%,?,-1%,36%,-15%,79µM*
CN(C)S(=O)(=O)c1cccc(NC(=S)N/N=C/c2cc(Br)ccc2O)c1,22%,nt,28µM*,-19%,28µM*,18µM*
Cc1nc(Cc2nc(-c3ccc4c(c3)OCCCO4)cs2)cs1,nt,nt,9%,nt,nt,nt
SMILES,PLK1 PBD inh,G9a block,ALOX12 inh,HP1b chromo inh,JMJD2A Tudor,BAZ2B inh
Cc1nn(C)c(-c2n[nH]c(=S)n2Cc2ccco2)c1Cl,-4%,6.3µM*,?,11%,22µM*,-11%
Cc1cc(/C=N/NC(=O)c2c(Br)cnn2C)c(C)n1-c1cccc(Br)c1,-8%,?,-21%,?,?,28µM*
CCC(=O)NC(c1ccc(Cl)cc1Cl)c1ccc2cccnc2c1O (stereo not drawn),3%,17%,?,40%,-28%,-5%
CCOc1ccc(C2C(C(=O)OC)=C(C)NC3=C2C(=O)c2ccccc23)cc1OC (stereo not drawn),nt,?,-12%,?,?,-33%
O=C(OCCN1CCOCC1)c1ccccc1,24µM*,-7%,?,-5%,?,-2%
CC(NC(=O)c1ccccc1)c1nc2ccccc2n1Cc1ccc(Cl)cc1 (stereo not drawn),nt,0%[59 µM],-21%,32%,2%,-4%
Cc1ccc2nc(Cl)c3cc(C(=O)N(CCN(C)C)Cc4ccco4)sc3c2c1,-7%,50µM*,-24%,?,45µM*,nt
CN(C)C(CNC(=S)Nc1ccccc1Cl)c1cccnc1 (stereo not drawn),-15%,6%,0%,13%[57 µM],-9%,6%
CCOc1ccc(C(NC(=O)CC)c2c(O)ccc3ccccc23)cc1 (stereo not drawn),-13%,?,130%,-2%,-27%,-31%
C=CCn1c(C(C)NC(=O)c2cccs2)n[nH]c1=S (stereo not drawn),-10%,16µM*,2%,2%,18µM*,0%
Cc1cc(N2CCOCC2)nc2ccc(NC(=S)N3CCCCC3C)cc12 (stereo not drawn),-22%,45µM*,-6%,-2%,?,nt
COc1cc(N=Nc2ccc(C(=O)N(C)C)cc2)c(C)cc1N,6%,nt,-26%,20µM*,3.5µM*,nt
CCOc1ccccc1CNCCN1CCOCC1,1%,?,-7%,36%,-5%,?
CCN(C(=O)CCS(=O)(=O)c1cccc2nsnc12)c1cccc(C)c1,-17%,-6%[59 µM],-22%,26%,-11%,-2%
CC(C)CC(=O)NC(=S)Nc1ccc(S(=O)(=O)N2CCCC2)cc1,24µM*,14µM*,-24%,-10%,-20%[11.4 µM],-15%
CC(C)(C)C1CCC(=NNc2nc3ccccc3[nH]2)CC1 (stereo not drawn),-5%,40µM*,-13%,27%,-28%,?
Oc1ccc(-c2nc3ccccc3s2)c(O)c1,-21%,14%,5%,84%,13%,15%
CNC(=S)N/N=C/c1cc(C)n(-c2ccc(Cl)c(Cl)c2)c1C,-7%,45µM*,?,?,?,35µM*
O=C(Oc1ccc2c(=O)c(Cl)coc2c1)c1ccncc1,?,35µM*,0%,40%,-2%[57.1 µM],?
Cc1cccc(N(CC(=O)O)CC(=O)O)c1,4%,11µM*,-1%,1%,-35%,-31%
CC(C)C(=O)Nc1cccc(N2CCN(CCCN3C(=O)C4CCCCN4C3=O)CC2)c1 (stereo not drawn),-2%,nt,?,18%,79µM*,nt
Cc1ccc(O)c(N=NC2=C(O)CC(C)(C)CC2=O)c1,6%,?,?,-33%,56µM*,32µM*
S=c1[nH]nc(-c2ccc(Cl)cc2)n1/N=C/C=C/c1ccco1,27µM*,nt,14µM*,?,56µM*,?
O=C(COC(=O)c1ccc(-c2ccc([N+](=O)[O-])cc2)o1)NC(=O)NC1CCCCC1,-12%,40µM*,-15%,-11%,-31%,-6%
